Compounds with a hit are over-represented: about 11% of the library has one in this group of screens.
G9a block: inhibitors of human histone lysine methyltransferase G9a; Q96KQ7; G9a H3K9 monomethylation, AlphaScreen, 2 h; Potency, µM (doses to about 102 µM), actives largely listed as inhibitors; actives 8.8% (n = 350,000); note: nearly all actives have a fitted effect of over 75% in size
Target sequence (Q96KQ7 913-1193 limits assumed): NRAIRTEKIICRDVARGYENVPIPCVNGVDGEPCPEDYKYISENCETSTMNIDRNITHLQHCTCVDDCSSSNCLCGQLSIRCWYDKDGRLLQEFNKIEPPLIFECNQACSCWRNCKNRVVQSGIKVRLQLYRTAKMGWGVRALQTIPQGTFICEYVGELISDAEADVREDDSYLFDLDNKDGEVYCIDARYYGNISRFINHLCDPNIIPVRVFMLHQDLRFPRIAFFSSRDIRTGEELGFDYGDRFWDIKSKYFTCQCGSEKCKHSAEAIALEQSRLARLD
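AlphaScreen read-out: biotin-H3K9 peptide (500 nM) methylation by 20 nM enzyme with 20 uM SAM, 2 h at room temperature after 15 min compound preincubation; anti-monomethyl H3K9 antibody plus donor/acceptor beads, 10 min dark.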
HP1b chromo inh: blocks HP1-beta chromodomain binding to methylated histone tails | P83916 | AlphaScreen HP1-beta / biotin-H3K9me3 peptide binding | Potency, µM (series often up to 114 µM), usual class: inhibitors | actives 0.56% (n = 390,000); note: nearly all actives have a fitted effect of over 70% in size
Target sequence (P83916 whole entry, looked up): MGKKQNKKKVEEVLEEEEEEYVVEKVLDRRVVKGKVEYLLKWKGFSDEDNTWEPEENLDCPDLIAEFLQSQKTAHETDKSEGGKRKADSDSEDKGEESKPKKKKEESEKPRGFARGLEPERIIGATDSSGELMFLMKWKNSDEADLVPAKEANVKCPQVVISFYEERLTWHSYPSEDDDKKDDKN
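Compound inhibition of the preformed complex between 50 nM HP1-beta and 50 nM biotinylated H3K9me3 peptide was read by AlphaScreen. Buffer was PBS pH 7.4 with 0.01% Tween-20. Incubations ran 30 min at room temperature, with 10 ug/mL donor/acceptor beads.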
JMJD2A Tudor: blocks the human JMJD2A Tudor domain. Potency, µM (doses to about 114 µM), hits mostly inhibitors. actives 4.4% (n = 390,000). AID 504339. AlphaScreen JMJD2A-Tudor / H3K4me3 peptide binding; note: nearly all actives have a fitted effect of over 50% in size
PLK1 PBD block: blocks phosphopeptide binding to human PLK1 polo-box domain; actives 2.8% (n = 360,000); Plk1 PBD binding of FITC phosphopeptide, fluorescence polarization; P53350; AID 720504; Potency, µM, hits mostly inhibitors; note: series mostly up to about 57 µM; nearly all actives have a fitted effect of over 65% in size
BAZ2B block: inhibitors of human BAZ2B bromodomain; AID 504333; AlphaScreen BAZ2B-H3K14Ac peptide displacement; Potency, µM (highest dose often 114 µM), hits mostly inhibitors; actives 4.4% (n = 360,000); note: nearly all actives have a fitted effect of over 60% in size
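In this displacement format the biotinylated H3(5-23) peptide acetylated at Lys14 serves as ligand at 50 nM, with BAZ2B at 50 nM in PBS pH 7.4 containing 0.01% Tween-20. Donor and acceptor beads are 10 ug/mL final.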
VDR inhibitor: blocks the human vitamin D receptor | P11473 | VDR-SRC2-3 peptide fluorescence polarization, 2 h | Potency, µM, most hits filed as inhibitors | actives 0.93% (n = 400,000) | AID 504847
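After 23 nl compound addition and a short centrifugation, plates sat for 2 hours at ambient temperature; polarization of fluorescence then indicated loss of VDR binding to peptide SRC2-3.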
Large screens that a line does not name were inactive. Calls come from the whole dose curve; as a rule, active = well fitted curve in the direction sought with a large enough effect; inconclusive = small, poorly fitted or top-dose-only effect, or another doubt; inactive = no such curve, though single readings can be large; an effect the other way counts as inactive or inconclusive.

COc1cccc2cc(C(=O)Oc3ccccc3)c(=O)oc12	BAZ2B block inconclusive (no result: G9a block)
CCOc1ccc2nc(NC(=O)Cn3c(C)csc3=O)sc2c1	G9a block 39.8µM, VDR inhibitor inconclusive
Oc1c(C(c2ccccc2Cl)N2CCCC2)ccc2cccnc12 (stereo not given)	G9a block 11.2µM, JMJD2A Tudor 20µM, PLK1 PBD block 7.52µM, BAZ2B block 20µM, VDR inhibitor inconclusive
CC1CCCN(c2ccc(/C=C(\C#N)c3nn(-c4ccccc4)c(N)c3C#N)cc2[N+](=O)[O-])C1 (stereo not given)	G9a block 22µM, JMJD2A Tudor inconclusive, BAZ2B block inconclusive
S=c1[nH]c2nc(Cl)c(Cl)nc2[nH]1	none (no result: G9a block, HP1b chromo inh, JMJD2A Tudor, BAZ2B block, VDR inhibitor)
CC(=O)c1nnn(-c2ccc([N+](=O)[O-])cc2C)c1C	HP1b chromo inh inconclusive, PLK1 PBD block 24µM
N#CCCn1c(=O)c(-c2cccs2)nc2cnc(OCc3ccccc3)nc21	none (no result: HP1b chromo inh, JMJD2A Tudor, PLK1 PBD block, BAZ2B block)
COc1ccc(-n2cc(C(=O)NCCc3cc(OC)ccc3OC)c3ccccc3c2=O)cc1	G9a block inconclusive, JMJD2A Tudor 50µM, BAZ2B block inconclusive (no result: PLK1 PBD block)
Fc1ccc(C2CCNCC2COc2ccc3c(c2)OCO3)cc1 (stereo not given)	G9a block 50µM, HP1b chromo inh inconclusive, JMJD2A Tudor inconclusive, BAZ2B block inconclusive
CCC/C(=N\NC(=O)c1ccc(OC)c(OC)c1)c1ccccc1	G9a block 79µM (no result: BAZ2B block)
O=C1CC(c2ccco2)Sc2nc3ccccc3n21 (stereo not given)	G9a block 45µM, JMJD2A Tudor 79µM
CN(C)CC(=O)Nc1cc(C(F)(F)F)ccc1Cl	none
COc1ccc(N2CCN(C(=O)c3ccc(NC(=O)c4nsc5ccccc45)cc3)CC2)cc1	G9a block 10µM, JMJD2A Tudor inconclusive, BAZ2B block inconclusive (no result: PLK1 PBD block)
Cc1c(C(=O)Nc2ccc(C(C)C)cc2)sc2nc3n(c(=O)c12)CCC3	none (no result: PLK1 PBD block)
Cc1cc(C)cc(OCc2ccc(C(=O)NN)o2)c1	none
CCOc1ccccc1CNC(=O)CCCc1cn(C)c2ccccc12	G9a block 50µM, JMJD2A Tudor inconclusive, BAZ2B block inconclusive
CC(=O)c1ccc(NC(=O)c2ccc(-c3ccc(Cl)cc3)o2)cc1	G9a block inconclusive (no result: PLK1 PBD block)
Cc1[nH]nc2c1C(c1ccsc1C)C(C#N)=C(N)O2 (stereo not given)	G9a block 79µM
COC(=O)C1=C(C(=O)OC)C(c2cc(Cl)ccc2O)c2sc(=O)[nH]c2S1 (stereo not given)	G9a block 7.94µM, JMJD2A Tudor inconclusive, PLK1 PBD block 9.47µM, BAZ2B block inconclusive, VDR inhibitor inconclusive
COc1c(N2CCN(C(=S)NCc3ccccc3)C(C)C2)c(F)cc2c(=O)c(C(=O)O)cn(C3CC3)c12 (stereo not given)	JMJD2A Tudor 56µM, PLK1 PBD block inconclusive, BAZ2B block 79µM
Cc1ccc(-c2cc(-c3ccc(C)o3)nc(N)c2C#N)cc1	G9a block 2µM, HP1b chromo inh inconclusive, JMJD2A Tudor 31.6µM, PLK1 PBD block 13.4µM, BAZ2B block 70.8µM, VDR inhibitor inconclusive
CCOC(=O)C1=C(O)/C(=C\c2ccc(O)c(OCC)c2)N=C1C	G9a block inconclusive
Nc1nc(=S)c2ncn([C@H]3O[C@@H](CO)[C@@H](O)[C@@H]3O)c2[nH]1	G9a block inconclusive (no result: HP1b chromo inh, JMJD2A Tudor, PLK1 PBD block, BAZ2B block)
NC(=O)C1CCN(CC(=O)Nc2ccccc2N2CCOCC2)CC1	none
CC1=C(C(=O)NCc2ccccc2F)C2(CCCCC2)OC1=O	none (no result: PLK1 PBD block)
COc1cc(NC(=S)NCCCN2CCOCC2)c(OC)cc1Cl	G9a block inconclusive
COc1ccc(NC(=O)Nc2nnc(N3CCC(C)CC3)s2)cc1OC	G9a block inconclusive
CCN(CC)c1sc(S(=O)(=O)c2ccccc2)nc1S(=O)(=O)c1ccc(C)cc1	none (no result: PLK1 PBD block)
Cc1nnc(NC(=O)c2ccccc2NC(=O)c2ccccc2)s1	G9a block 50µM
O=C(NCCC1CCCCN1S(=O)(=O)c1ccccc1)C(=O)NC1CCCC1 (stereo not given)	none
COc1ccc(-n2c(O)c(/C=N/n3cnnc3)c3ccccc3c2=O)cc1	G9a block 50µM, JMJD2A Tudor 45µM, BAZ2B block 56µM

Screening results from PubChem.
